TTR transcr act – activators of transthyretin transcription | SH-SY5Y TTR promoter Gaussia luciferase, luminescence; 100% = recombinant luciferase protein wells | activation, % at 16.7 µM | hit rate 1.3% among 92,000 | AID 1117267;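 active means activation above the mean of all tested compounds plus 3 SD, cut at about 9.5% in these data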;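 further: cells exposed to compounds for one day before reading; 0% = median of all test compound wells on the plate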
TTR inh HuH7 – decreases TTR transcription in HuH7 cells in activator counter-screen | shares compounds with TTR transcr act | HuH7 TTR promoter-Gaussia luciferase reporter, luminescence | inhibition, % at 16.7 µM | hit rate 4% among 1,100 | AID 1117279;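 active means average inhibition above the solvent-only control wells' mean plus 3 SD, cut at about 15% in these data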;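 further: 0% = cells with DMSO only and 100% = cells with inhibitor control FD; inhibitors lower well luminescence so higher value means more inhibition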
TTR act confirm – human TTR transcription activation, confirmation. shares compounds with TTR transcr act. activation, % at 16.7 µM. SHSY5Y TTR promoter Gaussia luciferase, luminescence; 100% = purified Lucia enzyme wells, no cells. 1,100 tested, under 10 active;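 active means mean activation above a set limit taken from the earlier primary screen, cut at about 11% in these data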;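 further: 0% = DMSO-treated cells and 100% = recombinant Lucia luciferase without cells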
* = called active by the depositor. The full list was thinned out, with hits kept by preference.

SMILES | TTR transcr act | others
CCC[C@H]1[C@@H](O)CC[C@@]23CCCN2C(=O)CCC[C@@H]13 | 0
COc1ccc(S(=O)(=O)N2CCc3ccccc32)cc1C(=O)NCC(c1ccco1)N1CCCC1 (configuration not stated) | 1
CCc1ccc(S(=O)(=O)NCCOc2cccc3cccnc23)cc1 | 0
Cc1cc(-c2cc(-c3ccc(Cl)cc3)on2)nc(NC2CCCC2)n1 | 9.8* | TTR inh HuH7=-3;TTR act confirm=1
Clc1ccc(-c2nnc(N3CCOCC3)o2)cc1 | -1
Cc1nc(CN(C)c2ncnc3ccc(-c4ccc5c(c4)OCO5)cc23)cs1 | -1
Cc1cc(C)cc(C(=O)N2CCC(CCC(=O)NC3CC3)CC2)c1 | 0
CCOC(=O)N/N=C/c1ccccc1OCc1ccc(Cl)cc1 | -2
COc1ccc(C(C(=O)NCc2ccccc2)n2c(-c3ccncc3)nc3ccccc32)cc1 (configuration not stated) | 0
O=C(Nc1ccc2ccccc2c1)C(c1ccc(C(F)(F)F)cc1)n1c(=O)c(-c2cc3ccccc3[nH]2)nc2ccccc21 (configuration not stated) | 0
O=[N+]([O-])c1ccc(/C=N/N2CCCCC2)cc1 | 3
CSCC(=O)Nc1cc(C)on1 | 8
CCOC(=O)c1cc(N2CCCCC2)nc2ccccc12 | 0
CC1CCCCN1C(=O)c1cc(S(=O)(=O)N2CCCCC2)c[nH]1 (configuration not stated) | -2
Cc1nc(-c2ccc(Cl)cc2)sc1C(=O)NNC(=O)C(C)C | 3
Cc1[nH]c2c(ccc3cccnc32)c1C | 12* | TTR inh HuH7=-28;TTR act confirm=-1
COCc1cn(CC[C@@H]2CC[C@@H](NC(=O)Nc3ccc4c(c3)OCO4)[C@@H](CO)O2)nn1 | 0
CCCCC1(C2CCCC2)NC(=O)NC1=O (configuration not stated) | 1
CCC(C)[C@H](NC(=O)[C@@H]1CSC2c3ccccc3C(=O)N21)C(=O)NC1CCCC1 (some centres not stated) | -1
COc1ccc(/C=C(\NC(=O)c2ccco2)C(=O)Nc2ccc(C(C)=O)cc2)cc1 | 0
O=C(O)c1ccc(/C=N/NC(=O)c2ccc(NS(=O)(=O)c3cccs3)cc2)cc1 | 4
CC(C)CNC(=O)CSc1nnc2ccccn12 | 11* | TTR inh HuH7=-4;TTR act confirm=12*
OCc1nc2ccccc2n1CC(O)Cn1ccc2ccccc21 (configuration not stated) | -5
Cc1cc(NC(=O)C2CCCCC2)ncc1NC(=O)c1ccccn1 | 14* | TTR inh HuH7=1;TTR act confirm=-1
COc1ccc(Cc2c(C3CCCCC3)nc3cc(C)c(Br)c(C)n23)c(C)c1 | 1
SMILES | TTR transcr act | others
N#CC1CCN(c2ncccc2[N+](=O)[O-])CC1 | 1
CCCCn1c(N)c(N(CC(C)C)C(=O)CN2C(=O)NC3(CC(C)CC(C)(C)C3)C2=O)c(=O)[nH]c1=O (configuration not stated) | 11* | TTR inh HuH7=-3;TTR act confirm=0
Cc1ccc(C)c(OCC(=O)O/N=C(\N)c2cccnc2)c1 | 1
O=C(CN(Cc1ccc(Br)cc1)S(=O)(=O)c1ccccc1)NCc1ccccn1 | 22* | TTR inh HuH7=-22;TTR act confirm=1
Cc1cccc(C(=O)Nc2onc(C)c2C#N)c1 | 5
Cc1ccc(/C=N/n2c(-c3ccncc3)n[nH]c2=S)cc1 | 1
C=CCC[C@@H](Cc1ccc(F)cc1)C(=O)OC[C@@H]1CCCN1C(=O)[C@H](CC=C)CC(=O)N[C@H](CO)Cc1ccccc1 | 17* | TTR inh HuH7=0;TTR act confirm=-2
Nc1nc(SCCO)[nH]c(=O)c1NC(=O)c1ccccc1F | 20* | TTR inh HuH7=-12;TTR act confirm=0
COC(=O)[C@@]12CCCCN1[C@H](c1ccc(SC3CCCCC3)cc1)[C@@H]1C(=O)N(C)C(=O)[C@@H]12 | 17* | TTR inh HuH7=7;TTR act confirm=-1
CCCc1cnc(Nc2nc(C(N)Cc3ccc(OC)cc3)cs2)nc1 (configuration not stated) | -1
CCCN(N=Nc1cccc([N+](=O)[O-])c1)c1cccc([N+](=O)[O-])c1 | -2
C[C@H]1CN([C@@H](C)CO)S(=O)(=O)c2ccc(C#Cc3cccnc3)cc2O[C@@H]1CN(C)C(=O)Nc1ccc2c(c1)OCO2 | -2
CCOC(=O)c1cnc(-c2ccccc2)nc1N1CCOCC1 | -1
Fc1cc(F)cc(NC(=S)Nc2ccccc2N2CCOCC2)c1 | 12* | TTR inh HuH7=-3;TTR act confirm=-1
CCCCCCCC(=O)NC1=NC(=O)C(C)(C)S1 | 13* | TTR inh HuH7=3;TTR act confirm=1
CC1CN(C(=O)CCNC(=O)c2ccc(Br)cc2)CC(C)O1 (configuration not stated) | 0
Cc1ccc(N(CCC#N)C(=O)CN2C(=O)NC(Cc3ccccc3)C2=O)cc1 (configuration not stated) | -1
O=C1C(O)CCN1C1CCCCC1 (configuration not stated) | -1
Cc1c(C(=O)N2CCOCC2)oc2ccc(S(=O)(=O)N3CCCC3)cc12 | 1
Cc1c(Cl)cccc1NC(=S)NC(=O)c1ccccc1 | 9
c1ccc2c(CSc3ncnc4nc[nH]c34)cccc2c1 | 1
Cc1cccc(NC(=S)Nc2cccc(C)n2)n1 | 1
Cc1nc(-c2cc(C#N)c(=O)[nH]c2C)cs1 | 16* | TTR inh HuH7=-12;TTR act confirm=1
Cc1cccc(C)c1OCC(=O)Nc1ccncc1 | -1
O=C(CSCc1ccc(C(=O)O)cc1)Nc1ccc2ccccc2c1 | 1
SMILES | TTR transcr act | others
O=C(Nc1ccccc1)c1cc2n(n1)C(C(F)(F)F)CC(C1CC1)N2 (configuration not stated) | 14* | TTR inh HuH7=-15;TTR act confirm=1
COc1ccc(CCNC(=O)c2ccc(OC)c(OC)c2)cc1OC | 2
CCOC(=O)[C@H]1[C@H]2COc3ccccc3[C@@H]2N2C(=O)c3cc(Cl)ccc3NC(=O)[C@@]12C | 3
CCOC(=O)Cc1csc(NC(=O)COc2cccc(C)c2)n1 | 0
CCC1(CC)Cc2ccccc2-c2[nH]c(=S)[nH]c(=O)c21 | 1
COc1ccc(S(=O)(=O)NCCC(=O)N2CCCN(C)CC2)cc1 | 1
CCOc1ccc(S(=O)(=O)N2CCCC(C(=O)N3CCOCC3)C2)cc1C (configuration not stated) | 0
CCOc1cccc(CNc2ccc(O)cc2)c1OCc1ccc(Cl)cc1Cl | -5
O=c1c2c3c(sc2n2c(=S)[nH]nc2n1-c1ccccc1)CCC3 | 1
CCn1ccnc1CN(C)C(=O)c1cc(COc2ccccc2SC)on1 | 1
CCOc1ccc(CCNC(=O)c2cn(C)c3ccc(S(=O)(=O)N4CCOCC4)cc3c2=O)cc1OCC | -2
Cc1ccccc1OCCn1c(C)nc2ccccc21 | -2
CC1=C(C(=O)N2CCOCC2)CC(CC(=O)NCCc2ccccn2)C(=O)N1CCC1=CCCCC1 (configuration not stated) | -1
Cc1cc(Nc2ccc3c(c2)OCCO3)c2cccc(C)c2n1 | 0
CCOc1cc(C2NC(=O)NC(C)=C2C(=O)OC(C)CC)cc(Br)c1O (configuration not stated) | 2
